Assay results: ChEMBL document CHEMBL3988442, “University of Dundee, Small-Polar-MMV Screening Library” (2021)
Among all 69,000 compounds or so, about 950 (1.4%) showed an effect of 50% or more. The full list was thinned out, with strong results kept by preference.

tested on: Mycobacterium tuberculosis; experiment: Cornell M. t heat shock assay; type: functional, organism-based; set-up: dose or concentration left out as unconfirmed; also: in the data most compounds retested in dose-response had high values

Compared with `Cc1cnccc1NC(=O)CCc1ccsc1`, `Cc1cc(NC(=O)CCc2ccsc2)n(C)n1` is higher in “Percent Effect” value: -21.59% for the first, 89.31% for the second.

Going from `Cn1cc(NC(=O)CCc2ccsc2)ccc1=O` to `Cc1cc(NC(=O)NCCc2ccsc2)n(C)n1`, the “Percent Effect” value rises from 27.26% to 63.69%.

Going from `COc1ccc(CCNC(=O)Nc2cc(C)nn2C)cc1` to `Cc1cc(NC(=O)NCCc2ccccc2)n(C)n1`, the “Percent Effect” value falls from 8.379% to -19.68%.

Going from `COCCN1Cc2nccn2CC(COCc2csc(C)n2)C1.O=C(O)C(F)(F)F.O=C(O)C(F)(F)F` (centres undefined) to `Cc1ccc(CN2C[C@@H]3C[C@H](C(=O)NCC4CC4)N(C)[C@@H]3C2)o1.O=C(O)C(F)(F)F.O=C(O)C(F)(F)F`, the “Percent Effect” value falls from 2.482% to -27.97%.

First: O=S(=O)(c1ccc2c(c1)OCCO2)N1CCc2ccccc2C1
Second: CN(CCc1ccccc1)Cc1nc2c(cnn2C)c(=O)[nH]1
The “Percent Effect” value of the first is lower: -4.595% for the first, 14.44% for the second.

First: O=C(O)C(F)(F)F.c1ccc(N2CCCC3(CCN(Cc4cccs4)C3)C2)nc1 (centres undefined)
Second: CCc1cnc(N2CCC3(CC2)CN(c2cccnc2)C(=O)CO3)nc1.O=C(O)C(F)(F)F
The “Percent Effect” value of the first is higher: -4.42% for the first, -15.98% for the second.

Compared with `Cc1ccc(C(CCNCCCN(C)C)C2CCOC(C)(C)C2)cc1.O=C(O)C(=O)O` (centres undefined), `CC[C@H]1CN2CC[C@H]1C[C@@H]2CNCc1ccc(N(C)C)cc1` is higher in “Percent Effect” value: -7.6% for the first, 1.41% for the second.

Going from `CCc1ccc(-c2cc(C(F)(F)F)nc(N3CCC(N)CC3)n2)cc1` to `CCn1ncc(-c2cc(C(F)(F)F)nc(N3CCC(N)CC3)n2)c1C`, the “Percent Effect” value falls from 103% to 23.29%.

Compared with `Cc1c(-c2cc(C(F)(F)F)nc(N3CCC(N)CC3)n2)cnn1C`, `Cc1cc(NC(=O)c2nc(N3CCCC3)ncc2Cl)nc(C(C)C)n1` is higher in “Percent Effect” value: -8.82% for the first, 105.6% for the second.

First: O=C(C1CC(F)(F)C1)N1C[C@@H]2CN(CC3CCCC3)CCO[C@@H]2C1.O=C(O)C(F)(F)F
Second: Cc1noc(C)c1CN1C[C@@H]2COC[C@H](C(=O)N3CCCCO3)[C@@H]2C1.O=C(O)C(F)(F)F
The “Percent Effect” value of the first is lower: -23.11% for the first, 10.78% for the second.

First: CN1CC(=O)N(c2ccsc2)CC12CCN(C(=O)N1CCCC1)C2.O=C(O)C(F)(F)F (centres undefined)
Second: O=C(O)C(F)(F)F.O=C(c1ccno1)N1CC[C@@H]2O[C@@H](COCCN3CCCC3)CC[C@@H]21
The “Percent Effect” value of the first is lower: -15.35% for the first, -5.47% for the second.

Compared with `CCN1CCC(c2nc3ccc(NC4CCC4)cn3n2)CC1.O=C(O)C(F)(F)F`, `CN1CCc2nc(C3CCN(C(=O)CCC4CCCC4)CC3)ncc2C1` is higher in “Percent Effect” value: 28.46% for the first, 104.5% for the second.

First: CC(=O)N[C@@H]1CN(C(=O)c2cccc(C(F)(F)F)c2)C[C@H]1O
Second: CN(C)CCO[C@@H]1CC[C@H]2[C@H]1OCCN2C(=O)c1ccnnc1.O=C(O)C(F)(F)F
The “Percent Effect” value of the first is higher: -5.977% for the first, -33.17% for the second.

Compared with `O=C(Nc1cc(Cl)ccn1)c1nc(N2CCCC2)ncc1Cl`, `O=C(Nc1ccccn1)c1nc(N2CCCC2)ncc1Cl` is lower in “Percent Effect” value: 5.327% for the first, -2.485% for the second.

Going from `CC[C@H]1CN2CC[C@H]1C[C@@H]2CNC(=O)Nc1cc(OC)cc(OC)c1` to `CC[C@H]1CN2CC[C@H]1C[C@@H]2CNC(=O)Nc1ccc(Br)cc1`, the “Percent Effect” value falls from 76.55% to 4.849%.

Going from `CC[C@H]1CN2CC[C@H]1C[C@@H]2CNC(=O)Nc1ccccc1` to `CC[C@H]1CN2CC[C@H]1C[C@@H]2CNCc1ccc(OC)cc1`, the “Percent Effect” value falls from -5.923% to -7.267%.

First: CC[C@H]1CN2CC[C@H]1C[C@@H]2CNCc1ccc(OC(F)(F)F)cc1
Second: C[C@H]1CN2C[C@H](O)CC2CN1Cc1ccc2nccnc2c1.Cl (some centres undefined)
The “Percent Effect” value of the first is higher: 100.5% for the first, 2.113% for the second.

Compared with `CC(C)C(=O)N(C)Cc1nc(N2CCCC2)ncc1-c1ccncc1.Cl`, `Cc1[nH]nc2ncc(C(=O)N3CCN(CC(C)O)CC3)cc12.Cl` (centres undefined) is lower in “Percent Effect” value: 19.59% for the first, -10.49% for the second.

First: CC(C)c1cc(C(=O)N2CCCC(n3cncn3)C2)n[nH]1 (centres undefined)
Second: CN1CCc2nc(C3CCCN(C(=O)CC4CCCCC4)C3)ncc2C1 (centres undefined)
The “Percent Effect” value of the first is lower: -20.76% for the first, -14.45% for the second.

Going from `Cc1noc(C)c1CN1CCO[C@H]2CN(Cc3cncn3C)C[C@H]21.O=C(O)C(F)(F)F.O=C(O)C(F)(F)F` to `CNC(=O)CN1CCOCC12CCN(Cc1ccncc1)CC2.O=C(O)C(F)(F)F.O=C(O)C(F)(F)F`, the “Percent Effect” value falls from -21.37% to -37.23%.

Going from `O=C(CCC1CCCC1)N1CCC(c2ncc3c(n2)CCNC3)CC1` to `COc1nccnc1-c1cc(NC2CCCC2)nc2[nH]ccc12`, the “Percent Effect” value rises from 14.08% to 103.35%.

First: CCC(C)Oc1ccc(CNCCNS(C)(=O)=O)cc1Cl (centres undefined)
Second: CCC(C)Oc1ccc(CNCCNC(C)=O)cc1Cl (centres undefined)
The “Percent Effect” value of the first is higher: 14.23% for the first, -0.254% for the second.

First: CCC(C)Oc1ccc(CNCCc2c[nH]cn2)cc1Cl (centres undefined)
Second: CN(CCCc1ccccc1)Cc1nc2c(cnn2C)c(=O)[nH]1
The “Percent Effect” value of the first is higher: 101.9% for the first, 59.96% for the second.

Compared with `COCCCN(CCOC)Cc1nc2c(cnn2C)c(=O)[nH]1`, `COCCN(CCOC)Cc1nc2c(cnn2C)c(=O)[nH]1` is lower in “Percent Effect” value: 18.48% for the first, -10.64% for the second.

First: CN(CCCOc1ccccc1)Cc1nc2c(cnn2C)c(=O)[nH]1
Second: COCCN(CCc1ccccc1)Cc1nc2c(cnn2C)c(=O)[nH]1
The “Percent Effect” value of the first is lower: -3.727% for the first, 50.74% for the second.

Going from `FC(F)(F)c1ccc(-c2cc(NC3CCNCC3)nc3[nH]ccc23)nc1` to `Nc1ccnc(-c2cc(NC3CCNCC3)nc3[nH]ccc23)c1`, the “Percent Effect” value falls from 16.27% to 14.8%.

Compared with `COc1ncc(-c2cc(NCCN(C)C)nc3[nH]ccc23)c(OC)n1`, `COc1ncc(-c2cc(NC3CCCC3)nc3[nH]ccc23)c(OC)n1` is higher in “Percent Effect” value: -24.47% for the first, 102% for the second.

Compared with `COc1nccnc1-c1cc(NC2CCNCC2)nc2[nH]ccc12`, `CNc1cc(C)nc(-c2cc(NC3CCNCC3)nc3[nH]ccc23)n1` is lower in “Percent Effect” value: -16.125% for the first, -20.27% for the second.

Compared with `COc1cc(-c2cc(NC3CCCC3)nc3[nH]ccc23)nc(N)n1`, `COc1ncc(-c2ccc(O)cc2)c(OC)n1` is lower in “Percent Effect” value: 101.075% for the first, -3.595% for the second.

For `O=C(O)C(F)(F)F.O=C(O)C(F)(F)F.c1ccc(OC[C@]23COC[C@H]2CN(C2CCOCC2)C3)nc1`, the “Percent Effect” value was -7.98%.
